# In PubChem BioAssay (NCI):
# About 83,000 compounds went through this panel and 20% of them were active in at least one assay; those are over-represented in the sample as a whole.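 Step 1: grow cells in 96-well plates. Step 2: add test compound at a single concentration. Step 3: incubate 48 h. Step 4: record percent growth.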 Values without a mark were called inactive. The source made the active and inactive calls. Rule for the calls: active = growth percent below 10; inactive = the rest.
# System: SK-OV-3 ovarian
# Experiment: NCI-60 one-dose screen, 48 h (100 = growth as untreated, 0 = no growth, -100 = all killed)
# Settings: 10 µM unless noted
row,Compound,growth
1,CSc1ccc(-c2n[nH]nc2-c2cc3ccccc3s2)cc1,52.7%
2,Clc1ccc2c(NCCCNc3nc(-n4ccnc4)nc4ccccc34)ccnc2c1,94.5%
3,CN1CCN(c2nc(NCCCNc3ccnc4cc(Cl)ccc34)c3ccccc3n2)CC1,66.6%
4,CN(C)c1ccc(NC(=O)c2ccc(/C=C/C(=O)c3ncc[nH]3)cc2)cc1,64.2%
5,COc1ccc(S(=O)(=O)N2CCCCC2)cc1NC(=O)c1[nH]c(C)c2c1CCCCC2=O,19.7%
6,CCn1c(O)c(/C=N/NC(=O)C(C)c2ccc(CC(C)C)cc2)sc1=S (stereo not given),45.3%
7,Cc1nn(-c2cc(=O)[nH]c3ccc(Cl)cc23)c(N)c1C#N,102%
8,O=C1/C(=C(/c2ccccc2)N2CCOCC2)Cc2ccccc21,93.6%
9,O=C(COc1cccc(/C=C2\COc3ccccc3C2=O)c1)Nc1nccs1,99.8%
10,CCN=C1C=CC(=C(c2ccc(N)cc2)c2ccc(N(CC)CC)c(C)c2)C=C1,6.51% (active)
11,O=C(C(=O)c1ccc2c(c1)OCO2)c1ccc2c(c1)OCO2,114%
12,COc1ccc(/C=C2\Oc3cc(OCCCCN4CCCC4)ccc3C2=O)cc1,113%
13,COc1cc(-c2nn(-c3ccc(Br)cc3)cc2C(=O)O)ccc1O,100%
14,O=c1ccccc(-c2ccc(-c3ccco3)cc2)c1O,18.2%
15,Cn1cc(C(=O)c2nc(-c3c[nH]c4ccc(Br)cc34)no2)c2cc(F)ccc21,87.9%
